Measured values reported in PubChem BioAssay AID1159580 (chemical genetic matrix, 2015).
Values joined by “and” are separate entries in the source; they are usually repeats but may differ in a detail not shown here. Equal entries are not always repeated. Out of some 5,500 compounds screened, about 2,000 (36%) were called active. Roughly 18% stayed inconclusive and do not appear here. Cut-off read from the data, not from the text of the source: active = normalized growth mostly below about 0.91 (no sharp cut-off); inconclusive = no clear call, values can overlap the other calls; inactive = mostly above about 0.92. Some of the results follow.

Assay: chemical genetic growth profiling, strain panel (AID 1159580);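 note: tested at 20 µM; growth read once vehicle control cultures reached saturation at 30 °C; 1 = growth at the plate median or of vehicle wells; lower values mean less growth of the strain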
Details: S. cerevisiae deletion strains, growth OD
[1] = locus YMR307W, strain GAS1, stronger effect = lower value
[2] = locus YNL153C, strain GIM3, stronger effect = lower value
[3] = locus YPL055C, strain LGE1, stronger effect = lower value

Measured: normalized growth

CC(C)NCC(O)COc1ccc(CCOCC2CC2)cc1 (centres undefined)
inactive: locus YAL040C, strain CLN3, stronger effect = lower value 1.05 | locus YCL061C, strain MRC1 (second series), stronger effect = lower value 1 | locus YER002W, strain NOP16, stronger effect = lower value 1.03 | locus YGR078C, strain PAC10, stronger effect = lower value 0.994 | [1] 0.998 | [2] 1.01 | locus YNL175C, strain NOP13, stronger effect = lower value 1.02 | locus YNL197C, strain WHI3, stronger effect = lower value 1.03 | locus YNL224C, strain SQS1, stronger effect = lower value 1.01 | locus YOR083W, strain WHI5 (second series), stronger effect = lower value 1.05 | [3] 0.998 | locus YPL241C, strain CIN2, stronger effect = lower value 1

O=C(Oc1ccccc1C(=O)O)c1ccccc1O
inactive: locus YAL013W, strain DEP1, stronger effect = lower value 0.985 | locus YAL021C, strain ccr4, stronger effect = lower value 1 | locus YAL026C, strain drs2, stronger effect = lower value 0.982 | locus YAL030W, strain snc1, stronger effect = lower value 0.979 | locus YBL061C, strain skt5, stronger effect = lower value 0.973 | locus YBR009C, strain hhf1, stronger effect = lower value 1.01 | locus YBR021W, strain FUR4, stronger effect = lower value 1 | locus YBR023C, strain chs3, stronger effect = lower value 1 | locus YBR171W, strain sec66, stronger effect = lower value 0.941 | locus YBR229C, strain ROT2, stronger effect = lower value 0.955 | locus YBR231C, strain swc5, stronger effect = lower value 0.984 | locus YBR279W, strain paf1, stronger effect = lower value 1 | locus YCL011C, strain gbp2, stronger effect = lower value 0.975 | locus YCL016C, strain dcc1, stronger effect = lower value 1 | locus YCL029C, strain bik1, stronger effect = lower value 0.985 | locus YCL069W, strain vba3, stronger effect = lower value 0.986 | locus YCR088W, strain abp1, stronger effect = lower value 0.972 | locus YDL005C, strain med2, stronger effect = lower value 0.944 | locus YDL035C, strain GPR1, stronger effect = lower value 0.964 | locus YDL040C, strain nat1, stronger effect = lower value 0.982 | locus YDL074C, strain BRE1, stronger effect = lower value 0.974 | locus YDL101C, strain DUN1, stronger effect = lower value 0.98 | locus YDL185W, strain tfp1, stronger effect = lower value 0.961 | locus YDL192W, strain arf1, stronger effect = lower value 0.977 | locus YDR001C, strain nth1, stronger effect = lower value 0.953 | locus YDR069C, strain doa4, stronger effect = lower value 0.971 | locus YDR101C, strain arx1, stronger effect = lower value 0.944 | locus YDR137W, strain rgp1, stronger effect = lower value 0.972 | locus YDR159W, strain sac3, stronger effect = lower value 0.978 | locus YDR162C, strain NBP2, stronger effect = lower value 0.97 | locus YDR195W, strain ref2 0.897 | locus YDR297W, strain sur2, stronger effect = lower value 0.997 | locus YDR318W, strain mcm21, stronger effect = lower value 1 | locus YDR334W, strain swr1, stronger effect = lower value 0.942 | locus YDR335W, strain msn5, stronger effect = lower value 0.975 | locus YDR388W, stronger effect = lower value 0.976 | locus YDR392W, strain spt3, stronger effect = lower value 1 | locus YDR502C, strain sam2, stronger effect = lower value 0.996 | locus YEL003W, strain gim4, stronger effect = lower value 0.979 | locus YEL037C, strain rad23, stronger effect = lower value 0.965 | locus YEL061C, strain CIN8 (second series), stronger effect = lower value 0.978 | locus YEL061C, strain CIN8, stronger effect = lower value 0.984 | locus YER015W, strain faa2, stronger effect = lower value 0.989 | locus YER016W, strain bim1, stronger effect = lower value 1 | locus YER110C, stronger effect = lower value 0.983 | locus YER111C, strain swi4, stronger effect = lower value 0.95 | locus YER155C, strain BEM2 (second series), stronger effect = lower value 0.99 | locus YER155C, strain BEM2, stronger effect = lower value 0.997 | locus YER167W, strain BCK2, stronger effect = lower value 1 | locus YFR010W, strain ubp6, stronger effect = lower value 0.966 | locus YGL078C, strain dbp3, stronger effect = lower value 1.01 | locus YGL086W, strain mad1, stronger effect = lower value 0.976 | locus YGL167C, strain pmr1, stronger effect = lower value 0.937 | locus YGL173C, strain kem1, stronger effect = lower value 0.979 | locus YGL227W, strain vid30, stronger effect = lower value 0.98 | locus YGL240W, strain doc1, stronger effect = lower value 0.985 | locus YGL248W, strain PDE1, stronger effect = lower value 0.99 | locus YGL253W, strain hxk2, stronger effect = lower value 0.968 | locus YGR135W, strain pre9, stronger effect = lower value 1.06 | locus YGR252W, strain gcn5, stronger effect = lower value 1.09 | locus YHR013C, strain ard1, stronger effect = lower value 0.963 | locus YHR027C, strain rpn1, stronger effect = lower value 0.985 | locus YHR030C, strain SLT2, stronger effect = lower value 0.977 and 1 | locus YHR079C, strain IRE1 (second series), stronger effect = lower value 0.98 | locus YHR079C, strain IRE1, stronger effect = lower value 0.987 | locus YHR094C, strain hxt1, stronger effect = lower value 0.977 | locus YHR129C, strain ARP1, stronger effect = lower value 0.955 | locus YHR142W, strain chs7, stronger effect = lower value 0.982 | locus YHR200W, strain rpn10, stronger effect = lower value 0.987 | locus YIL066C, strain RNR3, stronger effect = lower value 0.971 | locus YIL073C, strain SPO22, stronger effect = lower value 1.03 | locus YIL125W, strain kgd1, stronger effect = lower value 0.992 | locus YIR030C, strain dcg1, stronger effect = lower value 0.992 | locus YJL092W, strain hpr5, stronger effect = lower value 0.961 | locus YJL095W, strain BCK1 (second series), stronger effect = lower value 0.972 | locus YJL095W, strain BCK1, stronger effect = lower value 1.02 and 0.96 | locus YJL115W, strain asf1, stronger effect = lower value 0.956 | locus YJL129C, strain trk1, stronger effect = lower value 0.955 | locus YJL134W, strain LCB3, stronger effect = lower value 0.985 | locus YJL154C, strain vps35, stronger effect = lower value 0.933 | locus YJL164C, strain tpk1, stronger effect = lower value 1.01 | locus YJL166W, strain qcr8, stronger effect = lower value 0.964 | locus YJL168C, strain set2, stronger effect = lower value 0.988 | locus YJL187C, strain SWE1 (second series), stronger effect = lower value 0.966 | locus YJR043C, strain POL32, stronger effect = lower value 0.975 | locus YJR066W, strain TOR1, stronger effect = lower value 0.937 | locus YJR075W, strain HOC1, stronger effect = lower value 0.978 | locus YKL009W, strain mrt4, stronger effect = lower value 0.971 | locus YKL068W, stronger effect = lower value 0.978 | locus YKL085W, strain MDH1 (second series), stronger effect = lower value 0.998 | locus YKL085W, strain MDH1, stronger effect = lower value 0.998 | locus YKL160W, strain elf1, stronger effect = lower value 0.969 | locus YKR001C, strain vps1, stronger effect = lower value 0.986 | locus YKR026C, strain gcn3, stronger effect = lower value 0.923 | locus YKR091W, strain srl3, stronger effect = lower value 0.984 | locus YLL001W, strain dnm1, stronger effect = lower value 0.944 | locus YLL026W, stronger effect = lower value 1 | locus YLL041C, strain sdh2, stronger effect = lower value 0.968 | locus YLR027C, strain aat2, stronger effect = lower value 0.984 | locus YLR039C, strain RIC1, stronger effect = lower value 0.991 | locus YLR058C, strain SHM2, stronger effect = lower value 0.971 | locus YLR102C, strain apc9, stronger effect = lower value 0.993 | locus YLR113W, strain HOG1, stronger effect = lower value 0.906 | locus YLR221C, strain rsa3, stronger effect = lower value 1 | locus YLR258W, strain gsy2, stronger effect = lower value 0.974 | locus YLR262C, strain YPT6 (second series), stronger effect = lower value 0.925 | locus YLR262C, strain YPT6, stronger effect = lower value 0.908 | locus YLR268W, strain sec22, stronger effect = lower value 0.978 | locus YLR320W, strain mms22, stronger effect = lower value 1 | locus YLR330W, strain CHS5, stronger effect = lower value 0.988 | locus YLR342W, strain FKS1 (second series), stronger effect = lower value 1 | locus YLR342W, strain FKS1, stronger effect = lower value 0.979 | locus YLR357W, strain rsc2, stronger effect = lower value 0.958 | locus YLR370C, strain arc18, stronger effect = lower value 0.986 | locus YLR371W, strain rom2, stronger effect = lower value 0.998 | locus YLR384C, strain iki3, stronger effect = lower value 0.967 | locus YLR418C, strain cdc73, stronger effect = lower value 1.03 | locus YML016C, strain PPZ1, stronger effect = lower value 0.987 | locus YML032C, strain rad52, stronger effect = lower value 0.976 | locus YML120C, strain ndi1, stronger effect = lower value 0.967 | locus YML124C, strain tub3, stronger effect = lower value 0.992 | locus YMR058W, strain fet3, stronger effect = lower value 0.995 | locus YMR078C, strain ctf18, stronger effect = lower value 0.988 | locus YMR125W, strain sto1, stronger effect = lower value 0.93 | locus YMR129W, stronger effect = lower value 0.968 | locus YMR205C, strain PFK2, stronger effect = lower value 0.96 | locus YMR223W, strain ubp8, stronger effect = lower value 1.02 | locus YMR231W, strain pep5, stronger effect = lower value 0.956 | [1] 0.999 | locus YNL067W, strain RPL9B, stronger effect = lower value 0.98 | locus YNL071W, strain lat1, stronger effect = lower value 0.971 | [2] 0.982 | locus YNL183C, strain NPR1, stronger effect = lower value 0.921 | locus YNL209W, strain ssb2, stronger effect = lower value 0.981 | locus YNL233W, strain BNI4, stronger effect = lower value 0.988 | locus YNL248C, strain rpa49, stronger effect = lower value 0.997 | locus YNL250W, strain rad50, stronger effect = lower value 0.995 | locus YNL271C, strain bni1, stronger effect = lower value 0.993 | locus YNL298W, strain CLA4, stronger effect = lower value 1.01 | locus YNL307C, strain MCK1, stronger effect = lower value 0.986 | locus YNL322C, strain KRE1 (second series), stronger effect = lower value 0.963 | locus YNR049C, strain mso1, stronger effect = lower value 0.967 | locus YNR052C, strain pop2, stronger effect = lower value 0.988 | locus YOL006C, strain TOP1, stronger effect = lower value 1.02 | locus YOL012C, strain htz1 0.938 | locus YOL147C, strain pex11, stronger effect = lower value 0.993 | locus YOR001W, strain rrp6, stronger effect = lower value 0.984 | locus YOR061W, strain CKA2, stronger effect = lower value 0.972 | locus YOR069W, strain VPS5, stronger effect = lower value 0.986 | locus YOR070C, strain gyp1, stronger effect = lower value 0.994 | locus YOR080W, strain dia2, stronger effect = lower value 0.963 | locus YOR083W, strain WHI5, stronger effect = lower value 0.996 | locus YOR106W, strain vam3, stronger effect = lower value 0.958 | locus YOR136W, strain idh2, stronger effect = lower value 0.982 | locus YOR144C, strain elg1, stronger effect = lower value 0.984 | locus YOR184W, strain ser1, stronger effect = lower value 0.986 | locus YOR231W, strain MKK1, stronger effect = lower value 0.959 | locus YOR265W, strain rbl2, stronger effect = lower value 0.98 | locus YOR270C, strain vph1, stronger effect = lower value 0.931 | locus YOR290C, strain snf2, stronger effect = lower value 1 | locus YOR316C, strain cot1, stronger effect = lower value 0.97 | locus YPL051W, strain arl3, stronger effect = lower value 0.993 | [3] 0.992 | locus YPL078C, strain atp4, stronger effect = lower value 0.962 | locus YPL106C, strain sse1, stronger effect = lower value 0.99 | locus YPL240C, strain hsp82, stronger effect = lower value 0.982 | locus YPL256C, strain CLN2, stronger effect = lower value 0.98 | locus YPR119W, strain clb2, stronger effect = lower value 0.985 | locus YPR141C, strain kar3, stronger effect = lower value 0.979 | locus YPR163C, strain tif3, stronger effect = lower value 0.986 | locus YPR167C, strain met16, stronger effect = lower value 0.998 | strain wtn01, stronger effect = lower value 1.02
